This passage reports Potency and outcome results from PubChem BioAssay (NCATS).

Results filed as inconclusive are left out. Calls of active or inactive are those of the source. Unless noted, calls come from the whole dose curve; as a rule, active = well fitted curve in the direction sought with a large enough effect; inconclusive = small, poorly fitted or top-dose-only effect, or another doubt; inactive = no such curve, though single readings can be large; an effect the other way counts as inactive or inconclusive.

Test [1] concerns the target Voltage-gated inwardly rectifying potassium channel KCNH2 (Homo sapiens) (UniProt Q12809). Briefly: qHTS Assay for Small Molecule Inhibitors of the Human hERG Channel Activity (AID 588834).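 Note: lower thallium flux fluorescence means stronger hERG block; nearly all actives have a fitted effect of over 50% in size.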 Note: potency is the fitted concentration of half-maximal effect. In short, it runs like this: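 Homogeneous FluxOR thallium flux assay using hERG-expressing U2OS cells (BacMam). Compound treatment about 10 minutes preceded stimulation; reduced fluorescence taken as channel block.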

The target of test [2] is Glutaminase kidney isoform, mitochondrial (Homo sapiens) (UniProt O94925). Briefly: qHTS for Inhibitors of Glutaminase (GLS): LOPAC Validation (AID 624146). Note: nearly all actives have a fitted effect of over 60% in size. Note: potency is the fitted concentration of half-maximal effect. In short, it runs like this:
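Compounds were pin-transferred onto hKGA, after which L-glutamine (1 mM solution) and a detection mix of glutamate oxidase, HRP and Amplex Red were added. Initial and 30 min RT fluorescence reads were collected.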
(In general: In qHTS, concentration-response curves come from the screen itself.)

The nature of test [3]: qHTS of Trypanosoma Brucei Inhibitors: LOPAC Validation (AID 624147). Put shortly:
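Luminescent Kinase-Glo Plus end-point after 45 min room-temperature reaction of T. brucei pyruvate kinase started with 130 uM ADP (final). Buffer TEA 50 mM pH 7.2 with KCl, MgCl2, BSA, Tween-20; titration-based qHTS with fitted concentration-effect curves.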

The target in test [4] is Glucagon-like peptide 1 receptor (Homo sapiens) (UniProt P43220). Briefly: qHTS of GLP-1 Receptor Agonists: LOPAC Validation (AID 624148).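 Note: higher luminescence signal means agonism.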 Put shortly:
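HEK293 cells stably co-expressing GLP-1R and a cAMP-responsive luciferase reporter, plated 12 hours before compound, then incubated 4-6 hr at 37 deg C. Luminescence read 12 min after detection reagent.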

Test [5] can be described thus: qHTS of Nrf2 Activators: LOPAC Validation (AID 624149). Put shortly:
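AREc32_Fluc cells, 1000/well, OPTI-MEM + 5% FBS, o/n 37 deg C 5% CO2; compound pin-transfer, 24 hr 37 deg C; Steady-Glo 30 min RT, luminescence read.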

The nature of test [6]: HTS Assay for Allosteric Antagonists of the Human D2 Dopamine Receptor: Hit Validation in HTRF (AID 624455). In short, it runs like this:
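HTRF read-out; cells stably expressing D1 receptor; hits scored for inhibition of D1-mediated response. Primary screen: calcium flux, force-coupled inducible Hek293 Trex D2 line, antagonism vs EC80 dopamine.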
(Time-resolved FRET reads energy transfer from a long-lived donor to a nearby acceptor.)

In test [7] the target is Luciferin 4-monooxygenase (Photinus pyralis) (UniProt P08659). Briefly: Biochemical firefly luciferase enzyme assay for NPC (AID 624030).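 Note: purified P. pyralis luciferase at 10 nM with luciferin and ATP substrate; series mostly up to about 59 µM; nearly all actives have a fitted effect of over 70% in size.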 Put shortly:
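Purified P. pyralis luciferase at 10 nM in 50 mM Tris Acetate (final), luminescence read within 5 minutes of enzyme addition to compounds. Activity normalised to PTC124 versus DMSO; concentration-response curves classed by r2, magnitude and activity.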

Test [8] can be described thus: S16 Schwann cell viability assay (CellTiter-Glo assay) (AID 624031). Note: nearly all actives have a fitted effect of over 70% in size. Note: potency is the fitted concentration of half-maximal effect. Put shortly: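 Native S16 rat Schwann cells, 500-750 cells/well in DMEM with 10% FBS, dosed with compound after overnight culture and incubated 24h at 37 degree Celsius/5% CO2. Viability by CellTiter-Glo luminescence; % activity normalized to no-cell wells and DMSO-treated cells.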
Background: ATP-based viability assays read luminescence as a measure of living cells.

A short description of test [9]: S16 Schwann cell PMP22 intronic element firefly luciferase assay (AID 624032). Note: series mostly up to about 58 µM; nearly all actives have a fitted effect of over 30% in size. In short, it runs like this:
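Rat S16 Schwann cells stably carrying firefly luciferase driven by a PMP22 intronic element, in 10% FBS, treated 24 h at 37 C. ONE-Glo luminescence normalized to PTC124 control and DMSO (0%); curves classed by r2, magnitude and activity.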

Test [10] is described as follows: S16 Schwann cell PMP22 intronic element beta-lactamase assay (AID 624044; calls by dose curve; note: nearly all actives have a fitted effect of over 15% in size). Put shortly:
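Beta-lactamase reporter under a PMP22 intronic regulatory element in stable S16 rat Schwann cells; 24 h compound exposure. 460 nm blue signal normalized between DMSO (0%) and potassium clavulanate, with 535 nm FRET tracking viability; curves classed by r2 and response.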

Chain of Luciferin 4-monooxygenase (Photinus pyralis) (P08659 whole entry, looked up): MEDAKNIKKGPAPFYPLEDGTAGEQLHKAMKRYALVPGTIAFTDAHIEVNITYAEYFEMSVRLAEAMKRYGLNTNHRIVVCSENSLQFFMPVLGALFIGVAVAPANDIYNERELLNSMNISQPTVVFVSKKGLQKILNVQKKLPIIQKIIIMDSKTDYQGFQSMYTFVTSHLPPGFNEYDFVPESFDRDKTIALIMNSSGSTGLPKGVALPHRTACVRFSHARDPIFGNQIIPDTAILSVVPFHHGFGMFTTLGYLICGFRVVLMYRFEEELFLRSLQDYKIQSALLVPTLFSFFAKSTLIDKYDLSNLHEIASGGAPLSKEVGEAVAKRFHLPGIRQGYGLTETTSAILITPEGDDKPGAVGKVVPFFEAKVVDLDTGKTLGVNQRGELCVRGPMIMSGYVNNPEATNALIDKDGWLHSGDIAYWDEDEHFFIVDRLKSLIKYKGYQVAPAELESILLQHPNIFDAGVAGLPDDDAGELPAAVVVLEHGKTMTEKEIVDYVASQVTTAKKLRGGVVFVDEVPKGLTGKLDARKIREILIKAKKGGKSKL
Chain of Glutaminase kidney isoform, mitochondrial (Homo sapiens) (O94925 whole entry, looked up, canonical isoform): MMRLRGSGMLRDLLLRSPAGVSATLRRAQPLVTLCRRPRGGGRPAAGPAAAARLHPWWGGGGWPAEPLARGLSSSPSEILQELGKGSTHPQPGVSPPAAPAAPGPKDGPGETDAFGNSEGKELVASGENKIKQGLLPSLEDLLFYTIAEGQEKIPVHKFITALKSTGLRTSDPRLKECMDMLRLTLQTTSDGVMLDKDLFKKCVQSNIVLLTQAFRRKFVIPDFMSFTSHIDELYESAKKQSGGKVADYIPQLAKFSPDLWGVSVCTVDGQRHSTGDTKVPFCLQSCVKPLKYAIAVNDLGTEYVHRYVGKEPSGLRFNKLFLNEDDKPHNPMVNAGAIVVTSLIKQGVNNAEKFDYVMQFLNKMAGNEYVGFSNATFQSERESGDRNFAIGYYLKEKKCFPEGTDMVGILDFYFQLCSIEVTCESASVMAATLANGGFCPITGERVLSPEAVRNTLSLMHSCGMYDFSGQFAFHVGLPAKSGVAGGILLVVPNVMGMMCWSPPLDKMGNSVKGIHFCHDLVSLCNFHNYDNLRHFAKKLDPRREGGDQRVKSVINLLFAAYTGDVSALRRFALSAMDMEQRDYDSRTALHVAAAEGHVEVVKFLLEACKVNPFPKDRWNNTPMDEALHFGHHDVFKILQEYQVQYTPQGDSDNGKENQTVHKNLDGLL
Chain of Voltage-gated inwardly rectifying potassium channel KCNH2 (Homo sapiens) (Q12809 whole entry, looked up): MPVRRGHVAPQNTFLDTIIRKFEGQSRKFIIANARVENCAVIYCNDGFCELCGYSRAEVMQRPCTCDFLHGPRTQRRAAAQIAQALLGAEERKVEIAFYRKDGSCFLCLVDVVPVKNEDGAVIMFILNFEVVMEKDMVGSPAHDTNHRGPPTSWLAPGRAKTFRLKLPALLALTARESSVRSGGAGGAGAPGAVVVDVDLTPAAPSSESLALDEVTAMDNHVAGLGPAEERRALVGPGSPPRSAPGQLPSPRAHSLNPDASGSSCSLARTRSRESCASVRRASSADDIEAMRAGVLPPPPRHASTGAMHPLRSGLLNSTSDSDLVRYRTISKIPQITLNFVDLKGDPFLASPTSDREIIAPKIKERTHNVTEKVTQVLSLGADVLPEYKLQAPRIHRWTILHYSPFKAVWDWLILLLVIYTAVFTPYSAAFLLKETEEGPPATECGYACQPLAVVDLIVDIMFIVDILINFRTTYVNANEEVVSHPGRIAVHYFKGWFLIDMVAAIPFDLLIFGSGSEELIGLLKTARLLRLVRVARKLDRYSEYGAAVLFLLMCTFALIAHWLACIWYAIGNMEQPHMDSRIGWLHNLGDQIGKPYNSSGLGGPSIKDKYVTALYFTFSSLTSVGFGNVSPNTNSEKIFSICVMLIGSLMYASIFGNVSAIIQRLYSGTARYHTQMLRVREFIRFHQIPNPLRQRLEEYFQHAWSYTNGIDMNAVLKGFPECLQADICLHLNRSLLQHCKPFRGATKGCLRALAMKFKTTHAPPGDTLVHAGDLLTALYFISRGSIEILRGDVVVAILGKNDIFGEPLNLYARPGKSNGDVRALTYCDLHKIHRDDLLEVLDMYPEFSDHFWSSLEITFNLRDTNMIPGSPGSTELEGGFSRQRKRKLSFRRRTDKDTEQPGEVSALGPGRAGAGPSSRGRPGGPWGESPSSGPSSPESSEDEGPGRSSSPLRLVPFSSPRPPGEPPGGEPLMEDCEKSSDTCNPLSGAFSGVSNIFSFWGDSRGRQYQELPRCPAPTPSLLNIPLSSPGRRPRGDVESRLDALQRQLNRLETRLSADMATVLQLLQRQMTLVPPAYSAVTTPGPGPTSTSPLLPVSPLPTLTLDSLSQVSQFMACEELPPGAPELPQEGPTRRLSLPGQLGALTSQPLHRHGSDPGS
Chain of Glucagon-like peptide 1 receptor (Homo sapiens) (P43220 whole entry, looked up): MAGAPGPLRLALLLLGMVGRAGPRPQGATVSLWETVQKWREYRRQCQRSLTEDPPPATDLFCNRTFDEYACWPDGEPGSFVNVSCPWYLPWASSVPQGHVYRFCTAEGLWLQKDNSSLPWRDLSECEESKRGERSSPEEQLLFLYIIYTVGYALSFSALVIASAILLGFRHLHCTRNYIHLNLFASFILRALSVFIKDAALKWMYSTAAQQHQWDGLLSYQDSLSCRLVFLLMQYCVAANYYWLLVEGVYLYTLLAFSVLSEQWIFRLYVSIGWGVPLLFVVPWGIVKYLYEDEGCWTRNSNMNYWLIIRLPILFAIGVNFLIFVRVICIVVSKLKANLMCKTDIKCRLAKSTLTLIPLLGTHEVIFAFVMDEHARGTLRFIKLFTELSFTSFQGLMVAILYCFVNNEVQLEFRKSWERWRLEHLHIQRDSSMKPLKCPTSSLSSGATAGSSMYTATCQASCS

For the compound `COc1ccc(CNC(=O)/C=C/c2ccc3[nH]cc(CCN(C)C)c3c2)cc1`, the Potency in test [1] is 11.2 µM (active). For the same compound, the Potency result in test [2], in test [3], in [5] and in test [6] was “inactive” throughout. Further, in [4], the compound was classed as inactive.

Take `CC(C)(C)c1o[nH]c(=O)c1CC(N)C(=O)O` (centres undefined): the Potency entry in test [1], in [2], in test [3], in test [5] and in test [6] was “inactive” each time. In [4], the outcome was inactive.

Take `N[C@@]1(C(=O)O)CC[C@@H](C(=O)O)C1`: the Potency result in [1], in [2], in test [3], in test [5] and in test [6] was “inactive” in each case. In addition, in test [4], the compound was classed as inactive.

For the compound `CN1CC[C@@]2(C)c3cc(O)ccc3N(C)C12` (some centres undefined), the Potency in test [1] is 35.5 µM (active); in test [2], 10 µM (active). The Potency result in [3], in test [5] and in test [6] was “inactive” in each case. For the same compound, the call in test [4] was inactive.

With `CC(C)NP(=O)(NC(C)C)OP(=O)(NC(C)C)NC(C)C`, the Potency entry in [1], in test [2], in test [3], in test [5] and in test [6] was “inactive” each time. Besides, the compound was classed as inactive in [4].

Consider `Clc1ccc(N2CC3CCC(C2)N3)nn1`, for which the Potency result in [1], in test [2], in [3], in test [5] and in test [6] was “inactive” each time. In [4], the compound was classed as inactive.

Take `CN1CCc2cccc(Cl)c2CC1`: the Potency result in [1], in test [2], in [3] and in [5] was “inactive” each time. The compound was classed as inactive in test [4].

For the compound `C[C@]12Cc3cn4c(nc3C=C1CCC1C2CC[C@@]2(C)[C@H]1CC[C@@]2(O)C#N)nc1ccccc14` (some centres undefined), the Potency in test [1] is 2 µM (active). Further, the Potency entry in test [2], in test [3], in test [5] and in test [6] was “inactive” throughout. Further, the compound was classed as inactive in [4].

As for `NC(Cc1cc(O)c(O)cc1O)C(=O)O` (centres undefined), the Potency entry in test [1], in [2], in test [3], in test [5] and in [6] was “inactive” each time. In addition, in test [4], the compound was classed as inactive.

Turning to `C=CCN1C[C@@H](C)N([C@H](c2ccc(C(=O)N(CC)CC)cc2)c2cccc(OC)c2)C[C@@H]1C`, the Potency in test [1] was 4.47 µM (active). For the same compound, the Potency entry in [2], in test [3], in test [5] and in test [6] was “inactive” throughout. For the same compound, the compound was classed as inactive in [4].

For the compound `Ic1ccccc1CNC1C2CCN(CC2)C1C(c1ccccc1)c1ccccc1` (centres undefined), the Potency in [1] is 1 µM (active). For the same compound, the Potency result in test [2], in test [3], in [5] and in test [6] was “inactive” in each case. The compound was classed as inactive in test [4].

On to `CN1CC[C@@]2(C)c3cc(OC(=O)Nc4ccccc4)ccc3N(C)[C@@H]12`, for which the Potency in test [2] was 1.12 µM (active). Moreover, the Potency entry in [3], in [5] and in test [6] was “inactive” each time. Further, the outcome in [4] was inactive.

As to `OCc1cnc[nH]1`, the Potency entry in [2], in [3], in [5] and in [6] was “inactive” throughout. Further, in test [4], the compound was called inactive.

`N#CCCN`: the Potency result in test [2], in test [3], in [5] and in test [6] was “inactive” each time. Moreover, the compound was called inactive in [4].

Consider `NCCc1ccc(S(=O)(=O)F)cc1`, for which the Potency entry in [2], in [3], in test [5] and in test [6] was “inactive” each time. The compound was called inactive in test [4].

With `COc1ccc(OC)c(C(O)C(C)N)c1` (centres undefined), the Potency entry in test [7], in test [8], in test [9], in test [2] and in test [5] was “inactive” throughout. Further, the call in test [4] was inactive.

As for `c1ccc2sc(SNC3CCCCC3)nc2c1`, the Potency entry in [8] and in test [10] was “inactive” throughout.

As for `c1ccc(C2(N3CCCC3)CCCCC2)cc1`, the Potency entry in test [7], in test [8] and in test [10] was “inactive” each time.

Take `CNC(=O)OCC[N+](C)(C)C`: the Potency entry in test [8], in test [9] and in test [10] was “inactive” each time.

As for `C[N+]1(C)CCN(c2ccccc2)CC1`, the Potency entry in test [2], in test [3], in test [5] and in test [6] was “inactive” throughout. Further, the call in test [4] was inactive.

With `CCNC(C)Cc1cccc(C(F)(F)F)c1` (centres undefined), the Potency result in test [8] and in test [10] was “inactive” each time.

Regarding `CC(C)(O)[C@@H]1C2OC(=O)[C@@H]1[C@]1(O)C[C@H]3O[C@]34C(=O)O[C@H]2[C@]14C` (tested in a mixture with another compound), the Potency entry in [2], in test [3], in test [5] and in [6] was “inactive” throughout. Further, the compound was classed as inactive in test [4].

Regarding `CCCn1c(=O)c2[nH]c(C3CCCC3)nc2n(CCCOC(=O)c2ccc(S(=O)(=O)F)cc2)c1=O`, the Potency entry in test [2], in test [3], in test [5] and in test [6] was “inactive” throughout. The result in test [4] was inactive.

On to `Cc1sc2ccccc2c1CC1=NCCN1`, for which the Potency entry in test [8], in test [10], in [2], in test [3], in test [5] and in test [6] was “inactive” each time. Further, in [4], the call was inactive.

On to `CN1C2CCC1CC(OC(c1ccccc1)c1ccc(Cl)cc1)C2` (centres undefined), for which the Potency entry in test [7] and in [10] was “inactive” throughout. Moreover, in [8], the Potency is 20.3 µM (active).

As to `CCCn1c(C)c(C(=O)c2ccc3ccccc3c2)c2ccccc21`, the Potency result in test [2], in [3], in [5] and in test [6] was “inactive” in each case. The result in [4] was inactive.

For the compound `CCCN(CCC)C1Cc2cc(OC)c(OC)cc2C1`, the Potency entry in test [2], in [3], in [5] and in test [6] was “inactive” each time. In addition, the compound was classed as inactive in test [4].

With `CN1C2CCC1CC(OC(c1ccccc1)c1ccccc1N)C2` (centres undefined), the Potency entry in test [2], in test [3], in [5] and in test [6] was “inactive” each time. The call in test [4] was inactive.

Consider `c1ccc2c(c1)[I+]c1ccccc1-2`, for which the Potency result in test [2], in [3], in test [5] and in test [6] was “inactive” in each case. Also, the result in test [4] was inactive.

Regarding `CC(=O)OCC1=C(C(=O)O)N2C(=O)[C@@H](NC(=O)CCC[C@@H](N)C(=O)O)[C@H]2SC1`, the Potency entry in test [2], in [3], in test [5] and in test [6] was “inactive” in each case. Further, the compound was classed as inactive in test [4].

Consider `CN1c2ccccc2C(NCCCCCCC(=O)O)c2ccc(Cl)cc2S1(=O)=O` (centres undefined), for which the Potency entry in [7], in test [8] and in test [10] was “inactive” in each case.

For the compound `C=CCN1CC[C@]23c4c5ccc(O)c4O[C@@H]2/C(=N/N=C2\CC[C@@]4(O)C6Cc7ccc(O)c8c7[C@@]4(CCN6CC=C)[C@@H]2O8)CC[C@@]3(O)C1C5`, the Potency in test [2] is 2 µM (active). Moreover, the Potency result in test [3], in test [5] and in test [6] was “inactive” each time. For the same compound, in test [4], the call was inactive.

As for `COc1ccc2c(c1)c(CCN1CCOCC1)c(C)n2C(=O)c1cccc(Cl)c1Cl`, the Potency result in test [2], in test [3], in test [5] and in test [6] was “inactive” throughout. In addition, the compound was called inactive in [4].
